# Laboratory results reported in PubChem BioAssay (NCI).
# “And” between values parts separate entries of the source, which are not always exact repeats. Equal values may be shown once. Compounds without any hit were thinned out: in the full panel of roughly 79,000, 15% have a hit. The source made the active and inactive calls. No stated cut-off is given here; in the data, active means growth inhibition above about 70%; inactive means the rest.
# Assay: NCI Yeast Anticancer Drug Screen. Data for the bub3 strain (AID 167)
# Settings: S. cerevisiae bub3 mutant strain, stronger effect = higher value; at 50.0 µM unless noted
# Method in brief: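 Growth of a checkpoint-deficient yeast mutant is measured after compound exposure. Values represent inhibition relative to vehicle.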
row,Structure (SMILES),growth inhibition
1,Cc1nnc(N)nc1C,-1.3% (inactive)
2,COc1ccc(C(=O)CC(c2ccccc2)C(C#N)c2ccccc2)cc1 (stereo not given),8.95% (inactive) and -5.05% (inactive)
3,CN1CC2=C(NC(=S)NC2c2ccc(Cl)cc2)/C(=C/c2ccc(Cl)cc2)C1 (stereo not given),29.2% (inactive)
4,CSc1nc(NC2OC(COC(C)=O)C(OC(C)=O)C(OC(C)=O)C2OC(C)=O)c(N=CC=Nc2c(NC3OC(COC(C)=O)C(OC(C)=O)C(OC(C)=O)C3OC(C)=O)nc(SC)[nH]c2=O)c(=O)[nH]1 (stereo not given),6.6% (inactive)
5,Cc1ccc2c(c1)C1(c3ccc(Cl)cc3Cl)Oc3ccc(C)cc3C(c3ccc(Cl)cc3Cl)(O2)O1,-2.7% (inactive)
6,Cc1cc(Cl)ccc1NC(=O)Oc1ccc(C#N)cc1,-17.1% (inactive)
7,OCCN/N=C/c1ccncc1,-14.3% (inactive)
8,COS(=O)(=O)N(C)c1nc(N(C)C)nc(N(C)C)n1,3.95% (inactive)
9,ON=C(c1ccccn1)c1ccccn1,-8.25% (inactive)
10,COC1OC2COC(C)(C)OC2C2OC(C)(C)OC12 (stereo not given),-18.4% (inactive)
11,CCOc1ccc(/C=C(\C(=O)c2ccccc2)S(=O)(=O)c2ccc(OC)cc2)cc1OC,29.6% (inactive)
12,CC(C)(C)[Si](C)(C)OCC1OC(n2cnc3c(=O)[nH]cnc32)CC1O (stereo not given),44% (inactive)
13,COc1ccc(Cl)cc1NC(=O)Oc1ccc(NC(C)=O)cc1,11% (inactive)
14,CSc1ccc2nncc(SC)c2c1,18% (inactive)
15,OC(COc1cccc(C(F)(F)F)c1)CN1CCN(c2ccc(F)cc2)CC1 (stereo not given),86.4% (active)
16,CCOc1ccc(N=Nc2c(-c3ccccc3)nn(C(=O)CC(=O)Nc3ccccc3Cl)c2-c2ccccc2)cc1,31% (inactive)
17,CN(C)C(n1cc2c(c1)-c1ccc(Cl)cc1C(c1ccccc1F)=NC2)n1cc2c(c1)-c1ccc(Cl)cc1C(c1ccccc1F)=NC2,-7.55% (inactive)
18,C1CSCCSCCS1,28% (inactive)
19,Cc1ncc(CO)c(/C=N\OCc2cccc(Cl)c2)c1O,17.1% (inactive)
20,N#C/C(=C\c1ccccc1)c1cccc(F)c1,15.7% (inactive)

row,Structure (SMILES),growth inhibition
1,O=[N+]([O-])c1c[nH]c2ncnc(Cl)c12,-3% (inactive)
2,O=C(N/N=C/c1ccc(O)cc1)C(c1ccccc1)N1CCCCC1 (stereo not given),3.05% (inactive)
3,COc1ccc(N=C=Nc2ccc(OC)cc2)cc1,-10.2% (inactive)
4,OCc1ccccc1Sc1ccccc1CO,-31.6% (inactive)
5,CCNC(=O)c1ccc(C(C)C)cc1,2.15% (inactive)
6,CCOC(=O)Cc1ccc(N(CCO)CCO)cc1,12.9% (inactive)
7,Cc1cc(C(=O)C(C#N)=Nc2ccc(N(C)C)cc2)c(CN2C(=O)c3ccccc3C2=O)c(=O)n1C,-6.15% (inactive)
8,O=C(O)c1cccc(OCCO)c1,-17.9% (inactive)
9,Nc1cncnc1N,-18.6% (inactive)
10,CC1(C)Oc2ccccc2OC1O (stereo not given),-10.2% (inactive)
11,C/C=C/C=C/C(=O)OCCCC,15.1% (inactive)
12,Cc1ccc(C(=O)CC2=Nc3nnc(CCCCCCCc4nnc5n4C(=O)C(CC(=O)c4ccc(C)cc4)=N5)n3C2=O)cc1,-5.25% (inactive)
13,CC1CC1C(N)C1CC1C (stereo not given),10.8% (inactive)
14,NC(=O)OCCOC(N)=O,15.8% (inactive)
15,N#CCNC(=O)Cc1ccccc1,-30.3% (inactive)
16,CN(C)c1ccc(C(c2ccc(N(C)C)cc2)c2ccc([N+](=O)[O-])cc2)cc1,39% (inactive)
17,COCN(CCc1ccccc1)CCN(C)C,2.05% (inactive)
18,C[N+](C)(CCCCCCCCCC[N+](C)(C)CC(=O)c1ccccc1)CC(=O)c1ccccc1,0.4% (inactive)
19,COc1cccc(C)c1NC(=O)NCCCl,12.1% (inactive)
20,COC1=CC(=O)c2cc3ccc(OC)c(N)c3nc2C1=O,13.3% (inactive)

# Assay: NCI Yeast Anticancer Drug Screen. Data for the mlh1 rad18 strain (AID 175)
# Settings: S. cerevisiae mlh1 rad18 strain growth inhibition, stronger effect = higher value; at 50.0 µM unless noted
# Method in brief: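 Genetically defined yeast (DNA repair-deficient) exposed to compounds; growth inhibition determined relative to vehicle.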
row,Structure (SMILES),growth inhibition
1,Cc1nnc(N)nc1C,13.6% (inactive)
2,COc1ccc(C(=O)CC(c2ccccc2)C(C#N)c2ccccc2)cc1 (stereo not given),-7% (inactive) and 8.5% (inactive)
3,CN1CC2=C(NC(=S)NC2c2ccc(Cl)cc2)/C(=C/c2ccc(Cl)cc2)C1 (stereo not given),4.15% (inactive)
4,CSc1nc(NC2OC(COC(C)=O)C(OC(C)=O)C(OC(C)=O)C2OC(C)=O)c(N=CC=Nc2c(NC3OC(COC(C)=O)C(OC(C)=O)C(OC(C)=O)C3OC(C)=O)nc(SC)[nH]c2=O)c(=O)[nH]1 (stereo not given),5.75% (inactive)
5,Cc1ccc2c(c1)C1(c3ccc(Cl)cc3Cl)Oc3ccc(C)cc3C(c3ccc(Cl)cc3Cl)(O2)O1,16.6% (inactive)
6,Cc1cc(Cl)ccc1NC(=O)Oc1ccc(C#N)cc1,-19.4% (inactive)
7,OCCN/N=C/c1ccncc1,23.8% (inactive)
8,COS(=O)(=O)N(C)c1nc(N(C)C)nc(N(C)C)n1,-0.95% (inactive)
9,ON=C(c1ccccn1)c1ccccn1,3.8% (inactive)
10,COC1OC2COC(C)(C)OC2C2OC(C)(C)OC12 (stereo not given),16.3% (inactive)
11,CCOc1ccc(/C=C(\C(=O)c2ccccc2)S(=O)(=O)c2ccc(OC)cc2)cc1OC,57% (inactive)
12,CC(C)(C)[Si](C)(C)OCC1OC(n2cnc3c(=O)[nH]cnc32)CC1O (stereo not given),-7.85% (inactive)
13,COc1ccc(Cl)cc1NC(=O)Oc1ccc(NC(C)=O)cc1,4.25% (inactive)
14,CSc1ccc2nncc(SC)c2c1,40.9% (inactive)
15,OC(COc1cccc(C(F)(F)F)c1)CN1CCN(c2ccc(F)cc2)CC1 (stereo not given),92.2% (active)
16,CCOc1ccc(N=Nc2c(-c3ccccc3)nn(C(=O)CC(=O)Nc3ccccc3Cl)c2-c2ccccc2)cc1,18.7% (inactive)
17,CN(C)C(n1cc2c(c1)-c1ccc(Cl)cc1C(c1ccccc1F)=NC2)n1cc2c(c1)-c1ccc(Cl)cc1C(c1ccccc1F)=NC2,-22.9% (inactive)
18,C1CSCCSCCS1,-4.9% (inactive)
19,Cc1ncc(CO)c(/C=N\OCc2cccc(Cl)c2)c1O,9.2% (inactive)
20,N#C/C(=C\c1ccccc1)c1cccc(F)c1,11.4% (inactive)

row,Structure (SMILES),growth inhibition
1,O=[N+]([O-])c1c[nH]c2ncnc(Cl)c12,6.8% (inactive)
2,O=C(N/N=C/c1ccc(O)cc1)C(c1ccccc1)N1CCCCC1 (stereo not given),-5.3% (inactive)
3,COc1ccc(N=C=Nc2ccc(OC)cc2)cc1,-13.6% (inactive)
4,OCc1ccccc1Sc1ccccc1CO,24% (inactive)
5,CCNC(=O)c1ccc(C(C)C)cc1,5.75% (inactive)
6,CCOC(=O)Cc1ccc(N(CCO)CCO)cc1,5.55% (inactive)
7,Cc1cc(C(=O)C(C#N)=Nc2ccc(N(C)C)cc2)c(CN2C(=O)c3ccccc3C2=O)c(=O)n1C,5.95% (inactive)
8,O=C(O)c1cccc(OCCO)c1,-29.9% (inactive)
9,Nc1cncnc1N,26.5% (inactive)
10,CC1(C)Oc2ccccc2OC1O (stereo not given),3% (inactive)
11,C/C=C/C=C/C(=O)OCCCC,-1.75% (inactive)
12,Cc1ccc(C(=O)CC2=Nc3nnc(CCCCCCCc4nnc5n4C(=O)C(CC(=O)c4ccc(C)cc4)=N5)n3C2=O)cc1,-11.1% (inactive)
13,CC1CC1C(N)C1CC1C (stereo not given),8.3% (inactive)
14,NC(=O)OCCOC(N)=O,2.55% (inactive)
15,N#CCNC(=O)Cc1ccccc1,-4.7% (inactive)
16,CN(C)c1ccc(C(c2ccc(N(C)C)cc2)c2ccc([N+](=O)[O-])cc2)cc1,-16.8% (inactive)
17,COCN(CCc1ccccc1)CCN(C)C,16.5% (inactive)
18,C[N+](C)(CCCCCCCCCC[N+](C)(C)CC(=O)c1ccccc1)CC(=O)c1ccccc1,18.1% (inactive)
19,COc1cccc(C)c1NC(=O)NCCCl,5.05% (inactive)
20,COC1=CC(=O)c2cc3ccc(OC)c(N)c3nc2C1=O,-10.9% (inactive)
